TIM10 inh = inhibits growth of TIM10 yeast strain; S. cerevisiae TIM10 strain growth, BacTiter-Glo luminescence, 24 h; inhibition, % at 10 µM; 330,000 tested, 1.4% active; AID 463195;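 active = inhibition of 40% or more at the single tested concentration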;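 note: wild-type TIM10 isogenic control strain grown at permissive 25 °C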
Mdm2 MdmX PPI = inhibitors of human Mdm2/MdmX interaction; SaOS-2 split-luciferase Mdm2/MdmX complementation, luminescence; inhibition, % at 8 µM; 330,000 tested, 3% active;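 active = inhibition of at least 50% at 8 µM in the primary screen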
Target sequence (O15151 whole entry, looked up): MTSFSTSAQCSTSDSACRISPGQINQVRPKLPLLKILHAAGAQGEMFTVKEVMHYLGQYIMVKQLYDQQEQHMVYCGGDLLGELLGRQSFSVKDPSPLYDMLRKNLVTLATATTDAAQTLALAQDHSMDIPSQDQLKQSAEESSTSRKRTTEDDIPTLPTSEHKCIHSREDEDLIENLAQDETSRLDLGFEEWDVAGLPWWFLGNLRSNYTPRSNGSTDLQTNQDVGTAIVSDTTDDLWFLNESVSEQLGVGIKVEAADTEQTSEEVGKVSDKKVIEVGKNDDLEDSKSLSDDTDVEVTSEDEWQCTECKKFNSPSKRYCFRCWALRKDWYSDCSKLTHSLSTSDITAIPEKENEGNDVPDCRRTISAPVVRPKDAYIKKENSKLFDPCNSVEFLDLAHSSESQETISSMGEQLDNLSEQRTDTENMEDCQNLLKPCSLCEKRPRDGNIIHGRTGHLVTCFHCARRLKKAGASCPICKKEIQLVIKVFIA
Target sequence (Q00987 whole entry, looked up): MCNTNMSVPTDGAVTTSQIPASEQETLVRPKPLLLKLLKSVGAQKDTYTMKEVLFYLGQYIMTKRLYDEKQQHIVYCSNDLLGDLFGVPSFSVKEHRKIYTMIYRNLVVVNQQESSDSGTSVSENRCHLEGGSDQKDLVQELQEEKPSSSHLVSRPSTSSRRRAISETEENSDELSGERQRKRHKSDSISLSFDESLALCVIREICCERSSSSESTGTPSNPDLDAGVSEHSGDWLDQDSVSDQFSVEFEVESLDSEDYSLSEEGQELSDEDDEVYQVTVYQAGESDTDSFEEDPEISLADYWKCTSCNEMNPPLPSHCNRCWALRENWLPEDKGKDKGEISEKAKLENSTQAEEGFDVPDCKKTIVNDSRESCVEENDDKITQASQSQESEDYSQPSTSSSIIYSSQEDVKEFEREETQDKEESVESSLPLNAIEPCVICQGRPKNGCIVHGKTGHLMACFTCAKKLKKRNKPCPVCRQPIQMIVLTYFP
tim10-1 inh = growth inhibitors of tim10-1 mutant yeast. S. cerevisiae tim10-1 ts strain growth, BacTiter-Glo, 24 h. inhibition, % at 20 µM. 330,000 tested, 2.2% active;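 active = inhibition of at least 40%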;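 note: mutant grown at 25 °C; 0% = DMSO wells with yeast and 100% = wells holding no yeast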
MPTP block = blocks calcium-induced mitochondrial swelling; isolated mouse mitochondria, Ca2+ swelling absorbance, 30 min; inhibition, % at 10 µM; 360,000 tested, 1.4% active;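 active = inhibition of 50% or more, scaled per plate between neutral and stimulator controls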;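 note: 0% = DMSO wells given calcium and 100% = 1 mM EGTA wells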
tim23-1 inh = tim23-1 yeast growth inhibition; S. cerevisiae tim23-1 growth, BacTiter-Glo luminescence, 24 h; inhibition, % at 20 µM; 330,000 tested, 1.3% active; AID 463212;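 active = growth inhibition of the mutant yeast at or above 50%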;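 note: temperature-sensitive mutant grown at 25 °C; plate controls were DMSO-treated mutant yeast for no effect and medium wells lacking yeast for full effect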
TIM10 conf = confirmation of TIM10 yeast growth inhibitors; S. cerevisiae tim10 strain growth, BacTiter-Glo luminescence, 24 h; 4,600 tested, 63% active; shares compounds with TIM10 inh; inhibition, % at 10 µM; AID 463215;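 active = inhibition of yeast growth at or above a set limit in either of two replicates at 10 µM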;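 note: this counterscreen used the strain with wild-type TIM10; 0% = yeast with DMSO and 100% = medium wells lacking yeast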
tim23-1 confirm = confirmation of tim23-1 mutant yeast growth inhibitors | S. cerevisiae tim23-1 growth, BacTiter-Glo luminescence, 24 h | shares compounds with tim23-1 inh | 4,400 tested, 83% active | inhibition, % at 20 µM;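 active = inhibition above about 39% in either of two replicate wells at 20 µM, limit read from the data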;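 note: temperature-sensitive tim23-1 mutant grown at 25 °C; 0% = DMSO wells with yeast and 100% = medium wells without yeast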
Numbers without * were called inactive; . = no result shown; ! = not confirmed by another sample. Shown are actives, neighbours in structure and some others; about 6.3% of the full set was active somewhere.

SMILES	TIM10 inh	Mdm2 MdmX PPI	tim10-1 inh	MPTP block	tim23-1 inh	TIM10 conf	tim23-1 confirm
Cc1cc(NC(=O)c2ccco2)sc1C	43*	-57	0	0	52*	27	59*
Cc1ccc(NC(=O)c2c(C(F)(F)F)nn(C)c2SCc2ccc(Cl)cc2)cc1C	6	13	18	36	27	.	.
COc1cccc(C2=CC(=O)C(C(C)(C)C)N2C(C)(C)C)c1 (stereo unspecified)	.	.	.	-1	.	.	.
O=C1C(=O)c2ccccc2C(O)=C1c1ccccc1F	-3	10	-46	4	-26	.	.
CCOc1ccc(C2NCCc3cc(OC)c(OC)cc32)cc1OC (stereo unspecified)	-2	33	2	0	0	.	.
Cc1c(Cl)ccc2sc(NC(=O)C3CC3)nc12	44*	7	18	0	50	38*	.
O=C(Nc1cccc2nsnc12)c1cccs1	69*!	-1	16	6	61*!	58*	76*
COc1ccc(/C=N/Nc2nc(Nc3ccccc3)nc(N3CCCCC3)n2)c(OC)c1	41*	11	30	0	25	-32	.
COc1cc(C23CCCN(CCC(C(C)(C)C)C2)C32OCCO2)cc(OC)c1OC (stereo unspecified)	.	.	.	2	.	.	.
CC(=O)SC(C[N+](=O)[O-])c1cn(C(C)=O)c2ccccc12 (stereo unspecified)	80*	21	27	0	89*	86*	-76
Cc1ccc(C(=O)COC(=O)c2cn3ccccc3n2)cc1	48*	-16	20	-2	57*	42*	69*
Cc1cccc(C(=O)Oc2ccc(/C=N/NC(=O)Cc3ccc([N+](=O)[O-])cc3)cc2)c1	-12	16	-2	-2	-8	.	.
N#Cc1ccccc1Cn1cc(/C=C/[N+](=O)[O-])c2ccccc21	67*	47	32	-1	69*	-1	82*
O=S1(=O)C[C@@H](N2CCN(c3ccccn3)CC2)[C@H](COCc2ccccc2)N1	.	.	.	0	.	.	.
NC(CCc1ccccc1)c1csc(Nc2cnccn2)n1 (stereo unspecified)	.	.	.	0	.	.	.
Cc1c(C(=O)Oc2cccc3cccnc23)oc2ccccc12	53*	1	36	-4	65*	40*	58*
Cc1csc(=NC(=O)c2ccccc2)n1C	44*	-60	3	2	55*	38*	54*
O=C(Nc1cccc(F)c1)c1ccccc1	53*	-27	11	0	50*	47*	66*
CCOc1ccccc1/C=c1\sc2ncnn2c1=O	43*	-11	38	3	60*	32*	74*
O/N=C/c1cn(-c2ccccc2)nc1-c1ccc2c(c1)OCCO2	40	-64	16	1	-34	-3	.
COc1ccc(-n2cc(CN(C)C(C)c3ccncn3)c(-c3cccc(F)c3)n2)cc1 (stereo unspecified)	16	9	-14	2	20	.	.
C=CCNC(=O)C12CCC(C)(C(=O)[C@H]1Br)C2(C)C (stereo partly specified)	42*	-11	12	0	12	-20	.
COc1cc2cccc(OC)c(=O)c2c(O)c1OC	14	-40	19	1	29	.	.
O=C(COC(=O)CCS(=O)(=O)c1ccccc1)NNC(=O)c1ccc([N+](=O)[O-])cc1	.	.	.	0	.	.	.
Cn1c(=O)c2c(ncn2CC(=O)OCC(=O)NCc2ccc(F)cc2)n(C)c1=O	.	.	.	0	.	.	.
SMILES	TIM10 inh	Mdm2 MdmX PPI	tim10-1 inh	MPTP block	tim23-1 inh	TIM10 conf	tim23-1 confirm
C[C@@H]1CN([C@H](C)CO)C(=O)c2c(c3ccccc3n2C)-c2ccccc2CO[C@H]1CN(C)Cc1ccc(Oc2ccccc2)cc1	.	.	.	-2	.	.	.
C[C@H]1CCCCO[C@H](CN(C)S(=O)(=O)c2cn(C)cn2)[C@@H](C)CN([C@@H](C)CO)C(=O)c2cc(NS(=O)(=O)c3ccccc3)ccc2O1	.	.	.	0	.	.	.
N#CCCN(Cc1ccccc1)C(C(=O)NC1CCCCC1)c1cc2ccccc2o1 (stereo unspecified)	.	.	.	-1	.	.	.
O=C(Nc1cc(Cl)ccc1Cl)N1CCCC1	8	4	23	0	9	.	.
CCC(C)c1ccc(NC(=O)c2[nH]c(C)c(C(C)=O)c2C)cc1 (stereo unspecified)	43*	-12	40	37	53*	29	52*
CC(=O)Nc1sc2c(c1C(c1ccc(F)cc1)N1CCOCC1)CCCC2 (stereo unspecified)	37	22	34	-1	33	.	.
O=C1Nc2ccc(Br)cc2/C1=C/C(=O)c1ccc2c(c1)OCO2	53*	41	17	-4	73*	64*	-70
O=[N+]([O-])c1ccccc1-c1cc(-c2ccccc2O)n[nH]1	13	-123	-2	19	41	.	.

Source: PubChem
